Experimental data as given in PubChem BioAssay AID1159580 (chemical genetic matrix, 2015).
In all, about 5,500 compounds went through this assay and about 2,000 (36%) were called active. About 18% were inconclusive and are not listed. No stated cut-off is given here; in the data, active means normalized growth mostly below about 0.91 (no sharp cut-off); inconclusive means no clear call, values can overlap the other calls; inactive means mostly above about 0.92. The list shows a part of the results.

Test: chemical genetic growth profiling, strain panel (AID 1159580);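 further: tested at 20 µM; growth read once vehicle control cultures reached saturation at 30 °C; 1 = growth at the plate median or of vehicle wells; lower values mean less growth of the strain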
Conditions: growth OD
[1] = S. cerevisiae deletion strains, locus YDR150W, strain NUM1, active compounds read low
[2] = S. cerevisiae deletion strains, locus YGR229C, strain SMI1, active compounds read low
[3] = S. cerevisiae deletion strains, locus YNL153C, strain GIM3, active compounds read low
[4] = S. cerevisiae deletion strains, locus YPL241C, strain CIN2, active compounds read low
[5] = S. cerevisiae deletion strains, locus YAL040C, strain CLN3, active compounds read low
[6] = S. cerevisiae deletion strains, locus YCL061C, strain MRC1 (second series), active compounds read low
[7] = S. cerevisiae deletion strains, locus YDR363W, strain ESC2, active compounds read low
[8] = S. cerevisiae deletion strains, locus YER002W, strain NOP16, active compounds read low
[9] = S. cerevisiae deletion strains, locus YNL175C, strain NOP13, active compounds read low
[10] = S. cerevisiae deletion strains, locus YNL197C, strain WHI3, active compounds read low
[11] = S. cerevisiae deletion strains, locus YNL224C, strain SQS1, active compounds read low
[12] = S. cerevisiae deletion strains, locus YOR083W, strain WHI5 (second series), active compounds read low

Measured: normalized growth

NC(=S)c1ccc2nonc2c1
inactive: S. cerevisiae deletion strains, locus YAL013W, strain DEP1, active compounds read low 0.999 | S. cerevisiae deletion strains, locus YBR229C, strain ROT2, active compounds read low 1 | S. cerevisiae deletion strains, locus YDL101C, strain DUN1, active compounds read low 0.984 | S. cerevisiae deletion strains, locus YDL134C, strain PPH21, active compounds read low 0.986 | [1] 0.927 | S. cerevisiae deletion strains, locus YEL061C, strain CIN8, active compounds read low 1 | S. cerevisiae deletion strains, locus YGR078C, strain PAC10, active compounds read low 1 | [2] 0.994 | S. cerevisiae deletion strains, locus YHR030C, strain SLT2, active compounds read low 0.991 | S. cerevisiae deletion strains, locus YHR087W, strain rtc3, active compounds read low 0.996 | S. cerevisiae deletion strains, locus YJR043C, strain POL32, active compounds read low 1.02 | S. cerevisiae deletion strains, locus YJR075W, strain HOC1, active compounds read low 1.01 | S. cerevisiae deletion strains, locus YLR039C, strain RIC1, active compounds read low 1.04 | S. cerevisiae deletion strains, locus YLR058C, strain SHM2 (second series), active compounds read low 1 | S. cerevisiae deletion strains, locus YLR085C, strain ARP6, active compounds read low 0.945 | S. cerevisiae deletion strains, locus YLR262C, strain YPT6, active compounds read low 1.02 | S. cerevisiae deletion strains, locus YML094W, strain GIM5, active compounds read low 0.982 | S. cerevisiae deletion strains, locus YMR219W, strain ESC1, active compounds read low 0.992 | S. cerevisiae deletion strains, locus YMR263W, strain SAP30, active compounds read low 1.03 | S. cerevisiae deletion strains, locus YMR307W, strain GAS1, active compounds read low 1.03 | [3] 1.01 | S. cerevisiae deletion strains, locus YNL298W, strain CLA4 (second series), active compounds read low 1.02 | S. cerevisiae deletion strains, locus YNL322C, strain KRE1, active compounds read low 0.996 | S. cerevisiae deletion strains, locus YNR030W, strain Alg12, active compounds read low 0.988 | S. cerevisiae deletion strains, locus YOL006C, strain TOP1, active compounds read low 0.976 | S. cerevisiae deletion strains, locus YPL055C, strain LGE1, active compounds read low 1.09 | [4] 0.963 | S. cerevisiae deletion strains, locus YPR135W, strain CTF4, active compounds read low 1.13 | S. cerevisiae strains, strain wild type, active compounds read low 0.994

COc1ccccc1CNCCCCCCNCCCCCCCCNCCCCCCNCc1ccccc1OC
inactive: [5] 1.01 | [6] 0.96 | [7] 0.906 | [8] 1.03 | [3] 0.942 | [9] 0.992 | [10] 1.03 | [11] 1.03 | [12] 0.875 | [4] 0.96

O=C(O)CC[C@@H](C(=O)O)N1C(=O)c2ccccc2C1=O
inactive: [5] 0.987 | [6] 1.01 | [1] 1 | [7] 0.987 | [8] 0.975 | [2] 1 | [9] 0.973 | [10] 0.976 | [11] 0.991 | [12] 1.06
